According to PubChem BioAssay (EPA / NIEHS):
Inconclusive results are not listed. Active and inactive are the calls of the source. Rule for the calls: active = hit-call score of the fitted dose curve at least 0.9, where 1 is the maximum; inconclusive = response in the unintended direction; inactive = score below 0.9.

Experiment: ATG_XTT_Cytotoxicity: Cytotoxicity Assessment in the Attagene TRANS-FACTORIAL HepG2 Assay (AID 2283584);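 for AC50: cells exposed to compound for 24 h before reading; active means loss of viability signal versus DMSO baseline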
Procedure, shortened: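 XTT readout of cell number in transfected HepG2 cells, 24 h post-dosing; DMSO serves as negative control and baseline, with activity taken as loss of viability signal.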
With `CCC(CO)CO` the outcome was “inactive”.
In the case of `CC(C)CCCCCOC(=O)CCS`, the outcome is reported as “inactive”.
In the case of `NNC(=O)c1cccc(C(=O)NN)c1`, the outcome is reported as “inactive”.
With `O=C(O)Cc1c(Cl)ccc(Cl)c1Cl` the outcome was “inactive”.
In the case of `OCCCS`, the outcome is reported as “inactive”.
For `O=C1Nc2ccccc2C1(c1ccc(O)cc1)c1ccc(O)cc1`, the outcome was “inactive”.
With `O=C(c1ccc(O)cc1)c1ccc(O)cc1O` the outcome was “inactive”.
In the case of `CC(=O)CC(N)=O`, the outcome is reported as “inactive”.
For `C=C(C)CCO`, the outcome was “inactive”.
With `COC(=O)c1ccc2cc(C(=O)OC)ccc2c1` the outcome was “inactive”.
In the case of `CC(C)(C)c1n[nH]c(=O)n(N)c1=O`, the outcome is reported as “inactive”.
With `CCN(CCO)c1cccc(C)c1` the outcome was “inactive”.
For `CNC(=S)N(C)C`, the outcome was “inactive”.
For `O=C(Oc1ccccc1)c1ccc2ccccc2c1O`, the outcome was “inactive”.
In the case of `CCCCCCCCc1ccc(Nc2ccc(CCCCCCCC)cc2)cc1`, the outcome is reported as “inactive”.
With `CC1(C)O[C@@H]2C[C@H]3[C@@H]4C[C@H](F)C5=CC(=O)C=C[C@]5(C)[C@@]4(F)[C@@H](O)C[C@]3(C)[C@]2(C(=O)CO)O1` the outcome was “inactive”.
For `CCCCCCCCCCCCCCCC[n+]1ccccc1`, the AC50 was 26.6 µM (active).
For `CCCCCCCCC(=O)OCC`, the outcome was “inactive”.
In the case of `CC(=O)OCc1ccco1`, the outcome is reported as “inactive”.
With `CC(C)=CC1CC(C)CCO1` (stereo unspecified) the outcome was “inactive”.
With `C=CC(C)(CCC=C(C)C)OC(=O)C(C)C` (stereo unspecified) the outcome was “inactive”.
For `COc1ccc([C@@H]2CC(=O)c3c(O)cc(O[C@@H]4O[C@H](CO[C@@H]5O[C@@H](C)[C@H](O)[C@@H](O)[C@H]5O)[C@@H](O)[C@H](O)[C@H]4O)cc3O2)cc1OC`, the outcome was “inactive”.
For `CC(=O)OC1C2(C)CCC(C2)C1(C)C` (stereo unspecified), the outcome was “inactive”.
For `O=S(=O)(O)c1ccc2cc(O)c(S(=O)(=O)O)cc2c1`, the outcome was “inactive”.
With `CCC(=O)Oc1ccc(/C(CC)=C(\CC)c2ccc(OC(=O)CC)cc2)cc1` the outcome was “inactive”.
In the case of `[Cl][Bi]([Cl])([c]1ccccc1)([c]1ccccc1)[c]1ccccc1`, the AC50 is reported as 7.84 µM (active).
In the case of `C(=CC=Nc1ccccc1)C=CNc1ccccc1`, the outcome is reported as “inactive”.
In the case of `Nc1ccc2cc3ccccc3cc2c1`, the outcome is reported as “inactive”.
With `CCN(CC#N)c1cccc(C)c1` the outcome was “inactive”.
For `C[Si](C)(CCCN)O[Si](C)(C)CCCN`, the outcome was “inactive”.
For `O=c1c2ccccc2nnn1CCl`, the outcome was “inactive”.
In the case of `CC(C)CCCC(C)CC=O` (stereo unspecified), the outcome is reported as “inactive”.
With `O=C(Cl)c1cc(C(=O)Cl)cc(C(=O)Cl)c1` the outcome was “inactive”.
With `CCN(CC)c1ccc(C(=O)c2ccccc2C(=O)O)c(O)c1` the outcome was “inactive”.
With `Cc1ccc(OC(=O)CC(C)C)cc1` the outcome was “inactive”.
In the case of `CCOC(=O)[C@H](C)O`, the outcome is reported as “inactive”.
